NS1 inh – qHTS Assay for Inhibitors of Influenza NS1 Protein Function | Potency, µM (highest dose often 46.1 µM) | 270,000 tested, 0.4% active | AID 2326, 2010; calls by dose curve; also: actives are rising curves; nearly all actives have a fitted effect of over 50% in size
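Compounds were scored for reversing the slow growth caused by influenza A NS1 in S. cerevisiae, measured by optical density at 600 nm. Assay medium contained 2% galactose at pH 6.0; NS1-free yeast of the same strain were the positive control.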
Cycloheximide cs – Cycloheximide Counterscreen for Small Molecule Inhibitors of Shiga Toxin. max response, %. 300,000 tested, 12% active. cell reporter, cycloheximide protein synthesis inhibition counterscreen; in the data active = max response mostly above about 13%, no sharp cut-off; inactive = mostly below about 14%; also: read at 38.3 µM for the half of the compounds with a filed dose
LmPK inhibitor – qHTS Assay for Inhibitors of Leishmania Mexicana Pyruvate Kinase (LmPK) | AID 1721, 2009 | purified LmPK, Kinase-Glo ATP luminescence, 1 h | 290,000 tested, 0.37% active | Q27686 | Potency, µM (top dose mostly 57.5 µM), actives largely listed as inhibitors
Target sequence (Q27686 whole entry, looked up): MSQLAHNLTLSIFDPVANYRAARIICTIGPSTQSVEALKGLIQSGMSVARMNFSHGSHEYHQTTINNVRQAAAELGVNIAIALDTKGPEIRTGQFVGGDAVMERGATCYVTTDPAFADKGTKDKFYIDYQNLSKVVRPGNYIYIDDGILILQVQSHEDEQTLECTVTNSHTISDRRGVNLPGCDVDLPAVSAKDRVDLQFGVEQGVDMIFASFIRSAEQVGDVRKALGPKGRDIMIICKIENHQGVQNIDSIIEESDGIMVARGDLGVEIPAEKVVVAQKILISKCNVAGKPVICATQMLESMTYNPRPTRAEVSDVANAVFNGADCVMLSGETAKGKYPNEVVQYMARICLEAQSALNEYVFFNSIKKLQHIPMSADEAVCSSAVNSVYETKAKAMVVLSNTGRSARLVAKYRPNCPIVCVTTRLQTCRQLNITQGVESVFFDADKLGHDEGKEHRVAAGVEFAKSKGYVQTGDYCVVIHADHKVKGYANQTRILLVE
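Purified LmPK (0.1 nM) converted ADP (0.1 mM) to ATP with PEP (0.5 mM) in imidazole buffer pH 7.2 with KCl and MgCl2, 1 h at room temperature. ATP was read by Kinase-Glo luminescence; data normalized to uninhibited and no-enzyme controls.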
FBPA Giardia inh – qHTS Assay for Inhibitors of Fructose-1,6-bisphosphate Aldolase from Giardia Lamblia; A8B2U2; purified Giardia FBPA; Potency, µM (series often up to 59.6 µM), usual class: inhibitors; 290,000 tested, 0.71% active; AID 2451, 2010; also: nearly all actives have a fitted effect of over 55% in size
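Giardia FBPA (40 nM reagent) was preincubated 10 min at RT with compound (up to 57.5 uM final), then substrate plus GAPDH/TPI/NAD/arsenate coupling system with diaphorase/resazurin was added; resorufin fluorescence (525/598 nm) was read after 20 min.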
Shiga inhibitor – A qHTS for Small Molecule Inhibitors of Shiga Toxin; 290,000 tested, 9.2% active; inhibition, % at 38.7 µM; AID 2315, 2010; Vero cells, Shiga toxin protein synthesis inhibition reporter; in the data active = inhibition mostly above about 28%, no sharp cut-off; inactive = mostly below about 43%
Large screens that a line does not name were inactive. A selection: hits, their analogues and other compounds. The true share with any hit is near 14%. Unless noted, calls follow the shape of the dose curve; as a rule, active = well fitted curve in the direction sought with a large enough effect; inconclusive = small, poorly fitted or top-dose-only effect, or another doubt; inactive = no such curve, though single readings can be large; an effect the other way counts as inactive or inconclusive.

CC(C)(C)c1ccc(-c2noc(-c3ccno3)n2)cc1	Cycloheximide cs 51, Shiga inhibitor 82
CN(Cc1cccc(Cl)c1Cl)C(=O)c1cccc(S(=O)(=O)N2CCN(Cc3ccccc3)CC2)c1	none
CC1=C(C(=O)Nc2ccc(Cl)cc2)C(c2cccs2)n2nnnc2N1 (stereo unspecified)	none
COC(=O)[C@@H]1CCCN1C(=O)CCc1nnc(C2CCCCC2)o1	Cycloheximide cs 14, Shiga inhibitor 16
Cc1ccc(-n2ncc(Cl)c2C(=O)NCc2ccccc2)cc1	Cycloheximide cs 42.4, Shiga inhibitor 57.6
O=C1N/C(=C/c2ccc(Br)s2)C(=O)N1c1ccccc1	Cycloheximide cs 16, Shiga inhibitor 65
CCn1c(COc2ccccc2)nc2ccccc21	Cycloheximide cs 23.6, Shiga inhibitor 36.2
COc1ccc(-c2cc(C(=O)N(C)Cc3cccc(OC)c3OC)c3ccccc3n2)cc1OC	none (no result: FBPA Giardia inh)
O=C(CSc1ccccc1)N/N=C/c1ccccc1O	Cycloheximide cs 25
Cc1ccsc1/C=N/NC(=O)c1ccco1	Cycloheximide cs 24, Shiga inhibitor 46
CCc1c(C(=O)Nc2ccncc2)csc1C	none
CCOC(=O)C1CCCCN1S(=O)(=O)c1cc2c(cc1C)NC(=O)CO2 (stereo unspecified)	none
Cc1ccnc(NC(=O)CCCOc2cc(=O)n(C)c3ccccc23)c1	Cycloheximide cs 16
O=C(Cn1cnc2ccccc2c1=O)c1ccc2ccccc2c1	Cycloheximide cs 56.4, Shiga inhibitor 68.4
CCOC(=O)C1=C(COC(=O)/C=C/c2cccc(OC)c2OC)NC(=O)NC1C (stereo unspecified)	Cycloheximide cs 40, Shiga inhibitor 53
COc1ccc(-n2c(C)cc(/C=C(\C#N)C(=O)NCc3ccco3)c2C)cc1	Cycloheximide cs 47.4, Shiga inhibitor 50.5
Cc1cccc(NC(=O)c2ccc(OC3CSC3)cc2)c1	Cycloheximide cs 43, LmPK inhibitor inconclusive, Shiga inhibitor 62
CN(C)S(=O)(=O)Oc1cc(Cl)ccc1C(=O)Nc1ccc(F)cc1F	Cycloheximide cs 34.9 (no result: NS1 inh)
O=C(Nc1ccc2[nH]c(=S)sc2c1)Nc1ccccc1F	Cycloheximide cs 70, Shiga inhibitor 70
Cc1ccc(C(=O)N/N=C/C2=Cc3ccccc3OC2C)cc1 (stereo unspecified)	none
Cc1cc(Cc2cc(C)c(N)cc2N)c(N)cc1N	NS1 inh 8.9µM (no result: Cycloheximide cs, LmPK inhibitor, FBPA Giardia inh, Shiga inhibitor)
COc1ccc(NC(=O)/C(C#N)=C/c2cc(C)n(-c3ccc(N4CCOCC4)c([N+](=O)[O-])c3)c2C)cc1	none
CC(=O)CSc1nnc(Cc2ccc([N+](=O)[O-])cc2)o1	none
c1ccc(-n2cnc3ccccc32)nc1	none
CC(=O)CCOC1CCCCO1 (stereo unspecified)	none (no result: NS1 inh, Cycloheximide cs, LmPK inhibitor, Shiga inhibitor)
Cc1ccc(NC(=O)c2cc(C)nc3ccccc23)c(C)c1	none (no result: Shiga inhibitor)
Cn1c(SCc2ccc(C#N)cc2)nnc1-c1ccccc1	none
COc1ccc(F)cc1S(=O)(=O)n1nnc2ccccc21	none
O=S(=O)(Nc1cccc(-c2ccc(N3CCCCCC3)nn2)c1)c1ccccc1F	Cycloheximide cs 31.8, Shiga inhibitor 110.2
Cc1ccc(-n2ncc3c2CC(C)(C)CC3NC(=O)CCc2c(C)noc2C)cc1 (stereo unspecified)	none (no result: FBPA Giardia inh)
CCCCNc1nc(SC)nc2nc[nH]c12	none (no result: Cycloheximide cs, LmPK inhibitor, FBPA Giardia inh, Shiga inhibitor)
O=C(Nc1ccc2c(c1)OCCO2)C1CCN(C(=O)c2ccccc2)CC1	Cycloheximide cs 21, Shiga inhibitor 106 (no result: FBPA Giardia inh)
CCOc1ccc(-n2nc3ccc(NC(=O)CC)cc3n2)cc1	Cycloheximide cs 31, Shiga inhibitor 55
c1ccc(N2OCC3Cn4c(nc5ccccc54)C32)cc1 (stereo unspecified)	Cycloheximide cs 27, Shiga inhibitor 42
Oc1ccc(-c2csc(Nc3ncccn3)n2)c(O)c1	Cycloheximide cs 59, Shiga inhibitor 88 (no result: NS1 inh)
CCC(=O)c1c[nH]c(C(=O)N2CCOCC2)c1	none
C=CCC1NS(=O)(=O)OCC1C(C)C (stereo unspecified)	none
Cc1ccc(C(=O)NC2CCN(C(=O)Nc3ccccc3)CC2)cc1	none
O=C(O)c1ccc(S(=O)(=O)Nc2ccc3c(c2)OCCO3)cc1	none
C=C1C[C@@]23CC4C5[C@@]6(C)C[C@H](O)C[C@@]57C2[C@H](O)[C@@H]1[C@H](O)[C@H]3[C@H]7N4C6	none (no result: NS1 inh, Cycloheximide cs, LmPK inhibitor, Shiga inhibitor)
CCOC(=O)Nc1ccc2c(CN3C(=O)NC4(CCCC4)C3=O)cc(=O)oc2c1	none
CC(=O)O[C@]1(C(C)=O)CC[C@H]2C3C=C(Cl)C4=CC(=O)[C@@H]5C[C@H]5[C@]4(C)C3CC[C@@]21C (stereo partly specified)	none (no result: Cycloheximide cs, LmPK inhibitor, Shiga inhibitor)
Cn1cccc1C(=O)OCc1cc(Cl)cc2c1OCOC2	Cycloheximide cs 61.6, Shiga inhibitor 145.1
COc1ccc(C)cc1NC(=O)NNC(=O)C(C)Oc1ccc(F)cc1Cl (stereo unspecified)	none (no result: FBPA Giardia inh)
O=C(NC(=S)Nc1ccc2c(c1)OCCO2)c1ccco1	Cycloheximide cs 46, FBPA Giardia inh inconclusive, Shiga inhibitor 100
Cc1ccc(N2C(=O)NC(=O)C3(Cc4ccccc4N4CCCC43)C2=O)cc1 (stereo unspecified)	NS1 inh inconclusive
Cc1cccc(-n2nnnc2SCn2nnc3ccccc3c2=O)c1	NS1 inh inconclusive, Cycloheximide cs 23
CC(C)c1ccc(/C=C/C(=O)NC2=NCCS2)cc1	Cycloheximide cs 44, Shiga inhibitor 44
O=C(COC(=O)C1COc2ccccc2O1)Nc1cccc(S(=O)(=O)N2CCCCC2)c1 (stereo unspecified)	none (no result: NS1 inh)
Cc1oc(-c2cccc(Cl)c2)nc1CS(=O)(=O)CC(=O)NC1CCCC1	none
O=C(/C=C/c1cc(Br)ccc1F)Nc1cccnc1	Cycloheximide cs 26, Shiga inhibitor 39
Cc1cc(NCCCN2CCOCC2)n2ncc(-c3ccccc3)c2n1	Cycloheximide cs 55.8, Shiga inhibitor 77.8
O=C(Nc1cccc(-c2ccc(N3CCCCC3)nn2)c1)C(F)(F)F	none
CC1(C)CC(NC(=O)c2ccc(Cl)c(Cl)c2)CC(C)(C)N1	none
COc1cccc(CN2CC(C(=O)NC3CCC(O)CC3)CCC2=O)c1 (stereo unspecified)	none
CC(=O)Nc1ccc(-c2csc(NCc3ccco3)n2)cc1	Cycloheximide cs 48.1, Shiga inhibitor 44.1
COCCN(C(=O)Cn1c(C(F)(F)F)nc2ccccc21)c1c(N)n(Cc2ccccc2)c(=O)[nH]c1=O	none (no result: FBPA Giardia inh)
CN1CCN(Cc2ccc(OCc3ccccc3)cc2)CC1	Cycloheximide cs 26.8, Shiga inhibitor 94.3
Cc1cccc(Cn2ccc(NC(=O)c3ccc4c(c3)OCO4)n2)c1	Cycloheximide cs 28.0, Shiga inhibitor 73.7 (no result: NS1 inh)
CC(C)c1ccc(C(=O)NNC(=O)C2CC=CCC2C(=O)O)cc1 (stereo unspecified)	Cycloheximide cs 28, Shiga inhibitor 64
CCn1c(/C=C/c2ccccc2C)nc2ccccc2c1=O	Cycloheximide cs 19.0, Shiga inhibitor 51.3
CSCC[C@H](NC(=O)[C@H](CC(C)C)NC(=O)CNC(=O)[C@H](Cc1ccc(O)cc1)NC(=O)[C@H](Cc1ccccc1)NC(=O)[C@H](CCCCN)NC(=O)[C@H](CC(N)=O)NC(=O)[C@@H]1CCCN1C(=O)[C@H](CC(=O)O)NC(=O)[C@H](C)NC(=O)[C@@H]1CCC(=O)N1)C(N)=O	none (no result: NS1 inh, LmPK inhibitor)
Cc1nnc(SCC(=O)Nc2nsc(-c3ccc(C(C)(C)C)cc3)n2)s1	Cycloheximide cs 23.2
COc1ccc(C(=O)N2CCCC(Nc3ccc(C)c(C)c3)C2)c(OC)n1 (stereo unspecified)	none
CCOC(=O)N1CCN(C(=O)CCSc2ccc(Cl)cc2)CC1	none
NCCC[C@@H](CC(=O)N[C@@H]1CCNC[C@H]1C(=O)N[C@H](CC(=O)N[C@@H](CCC(=O)O)CC(=O)O)Cc1c[nH]c2ccccc12)NC(=O)C[C@H](CO)NC(=O)[C@@H]1CCCC[C@H]1N	none (no result: NS1 inh, Cycloheximide cs, LmPK inhibitor, Shiga inhibitor)
COc1ccc(-n2cc3ccc([N+](=O)[O-])cc3n2)cc1	Cycloheximide cs 37, Shiga inhibitor 115
COc1ccccc1/C=C/C=N/NC(=O)Cc1cccs1	Cycloheximide cs 42, Shiga inhibitor 73

High-throughput results deposited in PubChem BioAssay by National Center for Advancing Translational Sciences (NCATS).
